From PubChem BioAssay AID485317 (Broad Institute, 2010)
Among all 290,000 compounds or so, about 11,000 (3.8%) were called active. The list comes from a sample in which actives are over-represented; it also holds similar structures and randomly drawn compounds. Values without a mark were called inactive.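 The calls were made as follows: active = mean replicate inhibition above about 79%, with every replicate also reaching it (limit read from the data); inconclusive = only one of the two criteria met; inactive = mean below limit and not every replicate reaching it.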

biological target: FAD-linked sulfhydryl oxidase ALR (Homo sapiens) (UniProt P55789); test: ALR-catalysed DTT oxidation blockers – biochemical, H2O2 detection, HRP-luminol luminescence, single point, primary screen (AID 485317); settings: purified ALR, active compounds read high, concentration not given here
Sequence (P55789 whole entry, looked up): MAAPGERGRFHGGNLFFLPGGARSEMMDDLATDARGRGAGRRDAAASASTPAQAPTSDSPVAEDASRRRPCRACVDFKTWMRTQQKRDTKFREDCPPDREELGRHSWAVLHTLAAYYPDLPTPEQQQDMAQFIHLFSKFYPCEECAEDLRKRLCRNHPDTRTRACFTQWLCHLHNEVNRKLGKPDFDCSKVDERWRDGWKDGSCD

Compound | inhibition
Cc1cc(NC(=O)COc2ccc(Cl)cc2Cl)n(CCC#N)n1 | -11.3%
COC(=O)c1ccc(COc2ccc(/C=C/C(=O)c3ccc(OC)c(CSCC(=O)O)c3)cc2OC)cc1 | 99.4% (active)
CN(CC(=O)NCCc1ccc(S(N)(=O)=O)cc1)CC(=O)Nc1ccc(Cl)cc1 | -9.18%
COC1=C/C(=C/c2c(N)n3nc(CC(=O)N4CCOCC4)sc3nc2=O)C=CC1=O | 99.1% (active)
Cc1nnsc1C(=O)Nc1cccc(Cl)c1C | -1.48%
O=C(NNc1ccccn1)c1ccc(Cl)nc1 | 91.6% (active)
Cc1ccc(-c2cc(C(=O)N/N=C/C=C/c3ccco3)c3ccccc3n2)cc1C | -5.26%
Cc1cc(OCCCCOc2ccc(C#N)cc2)ccc1[N+](=O)[O-] | 3.02%
Cc1ccc(NC(=O)C2CC(=O)N(c3ccc4c(c3)OCCO4)C2)cc1S(=O)(=O)N1CCCCCC1 (stereo not drawn) | -0.304%
CN(C)C(=O)c1ccc(NC(=O)COC(=O)c2cc3c(s2)CCCCC3)cc1 | -2.4%
O=C(COC(=O)c1ccc(Br)o1)NC12CC3CC(CC(C3)C1)C2 | -1.81%
Cc1ccc(NC(=O)Cc2nc(COC(=O)C(C)NS(=O)(=O)c3ccc(C)cc3)cs2)cc1 (stereo not drawn) | 14%
COc1ccc(CNC(=O)COC(=O)C(CCSC)N2C(=O)c3ccccc3C2=O)cc1 (stereo not drawn) | -2.44%
FC(F)(F)c1nnc2sc(-c3ccco3)nn12 | -7.15%
COC(=O)c1cccc(C(=O)N2CCCC(Nc3ccc4c(c3)OCCO4)C2)c1 (stereo not drawn) | 93.9% (active)
CCc1nnc(NS(=O)(=O)c2ccc(NS(=O)(=O)c3ccccc3)cc2)s1 | 35.6%
O=C(COc1ccc2c3c(c(=O)oc2c1)CCCC3)NCC(O)c1ccccc1 (stereo not drawn) | -0.0443%
CSCCC(NC(=O)COc1ccccc1)C(=O)N(C)CC(=O)Nc1ccc(C)cc1 (stereo not drawn) | -1.79%
C/C(CC(=O)Nc1ccc(Cl)cc1)=N\NC(=O)C(=O)NCCO | 96.1% (active)
O=C(NCc1ccc2c(c1)OCO2)c1cc([N+](=O)[O-])ccc1N1CCOCC1 | -3.3%
Cc1cccc(-c2oc3ccc(-c4ccc5c(c4)OCO5)cc3c2C#Cc2cncn2C)c1 | -9.37%
COc1ccc(-c2csc3ncnc(N4CCN(S(=O)(=O)c5cccc(F)c5)CC4)c23)cc1 | 0.272%
CN(c1ccccc1)S(=O)(=O)c1cc(C(=O)Nc2nc3ccccc3[nH]2)ccc1Cl | 94.8% (active)
CSc1ncccc1C(=O)Nc1nc2ccc(F)cc2s1 | -2.85%
CC1(C)O[C@@H]2[C@H](O1)[C@@H](COS(=O)(=O)O)O[C@H]2n1ccc(=O)[nH]c1=O | -0.754%

Compound | inhibition
COC(=O)c1ccccc1NC(=O)c1ccccc1NS(C)(=O)=O | 4.54%
CC(=O)Nc1ccc(NS(=O)(=O)c2ccc3c(c2)NC(=O)CC(=O)N3)cc1 | -6.71%
COc1ccc(S(=O)(=O)NC(C)C(=O)Nc2cccc([N+](=O)[O-])c2)cc1 (stereo not drawn) | 3.92%
CCOC(=O)c1sc(=NC(=O)c2ccc(Br)cc2)n(C)c1C | -3.96%
CC(C)NC(=O)c1ccc(Sc2ccccc2)c([N+](=O)[O-])c1 | 5.17%
COc1ccc(NS(=O)(=O)c2ccc(C)c(C(=O)N(C)Cc3ccc(OC)cc3OC)c2)cc1 | -17.9%
Cc1ccc(N2C(=O)CC(Sc3ncn[nH]3)C2=O)cc1 (stereo not drawn) | 45.4%
C=CCC1=C/C(=C\c2c(N)n3nc(CC(=O)N4CCOCC4)sc3nc2=O)C=C(OC)C1=O | 54.3%
Cc1cc(C)cc(C(=O)NC2C(=O)N3C(C(=O)O)=C(CSc4nnc(C)s4)CSC23)c1 (stereo not drawn) | 98% (active)
CC(=O)Oc1cccc(N2C(=O)CC(Nc3ccc(N4CCOCC4)cc3)C2=O)c1 (stereo not drawn) | 97.2% (active)
COc1ccc(NC(=O)C(=O)NCC(c2ccco2)N2CCc3ccccc3C2)cc1 (stereo not drawn) | -1.35%
Nc1nc(SCC(=O)NN(c2ccccc2)c2ccccc2)n[nH]1 | 87.6% (active)
COc1ccc(S(=O)(=O)N(C)C[C@H]2Oc3c(NC(=O)Nc4ccc5c(c4)OCO5)cccc3C(=O)N([C@H](C)CO)C[C@@H]2C)cc1 | -7.29%
CCOC(=O)N1CCN(C(=O)c2cc3c(-c4ccc(Cl)cc4)nn(C)c3s2)CC1 | 72.2%
COC(=O)c1ccc(C(NC(=O)OCc2ccccc2)/C(C)=C/[C@@H](C)C(=O)NCc2ccc(OC)c(OC)c2)cc1 (stereo partly drawn) | -2.17%
Nc1ccc(-c2sc(N)nc2-c2ccccc2)cc1 | 99% (active)
COc1ccccc1C(=O)NCCC(=O)NC(C)CCc1ccccc1 (stereo not drawn) | -10.1%
O=C(/C=C/c1ccc(F)cc1)NCCNC(=O)/C=C/c1ccc(F)cc1 | -1.46%
COc1cc(/C=N/n2c(C)n[nH]c2=S)ccc1OCc1ccccc1 | 97% (active)
COc1ccc(S(=O)(=O)N2CCN(CC(=O)NCC3(N4CCOCC4)CCCCC3)CC2)cc1 | -0.676%
COc1ccccc1NC(=O)CCN1CCN(c2ccc(Cl)cc2)CC1 | 89.1% (active)
Cc1cccc(Nc2nnc(SCC(=O)c3c(N)n(C4CC4)c(=O)[nH]c3=O)s2)c1C | -3.29%
CN(N)c1nc(N2CCCC2)nc(N2CCCC2)n1 | -6.99%
Cc1nc(-c2ccc(F)cc2)c(CC(=O)Nc2cc(S(=O)(=O)N3CCCCC3)ccc2C)s1 | -9.47%
CCN(C[C@H]1N[C@@](CC)(C(=O)OC)[C@H]2C(=O)N(Cc3ccccc3)C(=O)[C@@H]12)S(=O)(=O)c1ccc(C(F)(F)F)cc1 | 17.3%

Compound | inhibition
CC1CCCN(Cc2nc3c(c(=O)n(C)c(=O)n3C)n2CC(=O)c2ccccc2)C1 (stereo not drawn) | -8.6%
CCN(CC(=O)Nc1ccc(OC)cc1)C(=O)c1ccc(=O)n(Cc2ccccc2)n1 | 0.415%
COc1cc(C(=S)NC2CCCCC2)ccc1O | 98.5% (active)
CCCc1cc(=O)[nH]c(SCC(=O)c2c(N)n(CC(C)C)c(=O)n(C)c2=O)n1 | -1.46%
C=CC[C@@H](CC(=O)N[C@H](CO)Cc1ccccc1)C(=O)N[C@H](C)COC(=O)[C@@H](CC=C)Cc1ccc(F)cc1 | 2.31%
Cc1ccc(-c2nc(CSCC(=O)NC3CCN(Cc4ccccc4)CC3)c(C)o2)cc1 | 99.5% (active)
Cc1cc(Br)ccc1NC(=O)CN(C)C(=O)CN1C(=O)NC2(CCCC2)C1=O | -8.04%
COc1ccccc1N1CCN(C(=O)c2c(-c3c(Cl)cccc3Cl)noc2C)CC1 | 15.3%
COc1ccc(Cl)cc1C(=O)OCC(=O)NCc1cccs1 | -0.428%
COc1ccc(N2CCN(C(CNS(=O)(=O)c3ccc(C)cc3)c3ccccc3)CC2)cc1 (stereo not drawn) | -0.191%
COc1ccc(CC(=O)OC(C)C(=O)Nc2ccc(S(N)(=O)=O)cc2)cc1 (stereo not drawn) | -3.25%
CCC(=O)Nc1ccc(C(=O)CSc2nnc(CNc3ccc(Cl)cc3)o2)cc1OC | 0.831%
CCOC(=O)c1cccc(NC(=O)CCc2nnc3ccc(N4CCOCC4)nn23)c1 | 26.9%
Cc1c(C)c(C)c(S(=O)(=O)NCCc2ccccn2)c(C)c1C | 3.53%
O=C(CSc1nnc(-c2cccnc2)n1Cc1ccco1)c1ccc(Cl)c(Cl)c1 | 98.2% (active)
CCC(=O)NNc1cc(=O)c2c(=O)n(C)c(=O)n(C)c2[nH]1 | -4.74%
COc1ccc(C(=O)CSc2nnc(COc3ccccc3)n2Cc2ccco2)cc1 | 13.2%
COCCNc1nnc(SCC(=O)NNC(=O)c2ccco2)s1 | -2.35%
O=S(=O)(NCCCc1ccccc1)c1ccc(Br)cc1 | 2.4%
Cc1ccc(F)cc1NC(=O)CSCc1c(C)noc1C | 9.91%
Cc1ccnc(SCC(=O)Nc2cccc(S(=O)(=O)N3CCOCC3)c2)n1 | -3.28%
COC(=O)c1c(NC(=O)C2CC(C)=C(C)CC2C(=O)O)sc2c1CCCCC2 (stereo not drawn) | 94.2% (active)
COc1ccc2cc(C(=O)NCC3CCCO3)[nH]c2c1 (stereo not drawn) | -17.8%
CC(C)CN(C(=O)COC(=O)c1ccc(Cl)c(N)c1)c1c(N)n(Cc2ccccc2)c(=O)[nH]c1=O | -4.01%
O=C(CSCc1ccc([N+](=O)[O-])cc1)NCCSCc1ccccc1 | -10.2%

Compound | inhibition
COc1cc2cc(C(=O)N/N=C/c3cccc(OC)c3OC)[nH]c2cc1OC | 15.9%
CCOC(=O)c1sc(N)c(C#N)c1COC(=O)C1=COCCO1 | -1.4%
COc1ccc(N/N=C2/CCCCC2=O)cc1 | 99.4% (active)
O=C(CCNC(=O)c1ccccc1)NN=Cc1ccc(Br)o1 | -2.22%
COc1ccc(NC(=O)CSc2nc3ccccc3c(=O)n2C)cc1 | -13.7%
O=C(CNC(=O)Cc1ccccc1)N=Nc1c(O)[nH]c2ccc(Br)cc12 | 10.6%
CCN(CC)C(=O)CSC(Nc1cccc(F)c1)=C(C#N)C#N | 98.8% (active)
O=C(CC(=O)Nc1ccc(Cl)c(Cl)c1)N/N=C/c1ccc(O)cc1 | 98.1% (active)
CCN(CC(=O)Nc1ccccc1C(F)(F)F)C(=O)C1CCN(C(=O)Nc2ccccc2)CC1 | 8.41%
CCOC(=O)C1CCN(CC(=O)Nc2ccc(OC)c(S(=O)(=O)N3CCCCC3)c2)CC1 | -8.75%
COc1ccc(Br)cc1/C=N/n1c(C)nnc1C | -4.68%
CCOc1ccc2ccccc2c1/C=N/NC(=O)c1c(C)cc(C)[nH]c1=O | -4.32%
O=C1NC(c2cccc(Cl)c2)Nc2ccccc21 (stereo not drawn) | 0.575%
Cc1ccc(C(=O)NC(=S)NCc2cccnc2)cc1 | 24.9%
O=C(c1ccco1)N1CCN=C1SCc1cccc(Cl)c1 | 96.8% (active)
CCC1=Nc2cc(C(=O)NCCN3CCCC3)ccc2Sc2ccc(C)cc21 | -17.3%
COc1ccc(C(=O)Nc2ccccc2C(=O)NCc2ccco2)cc1 | -4.1%
Cc1cc(NC(=O)CSc2ncc(C(F)(F)F)cc2Cl)no1 | -1.5%
COc1ccc(C)cc1NC(=O)CSc1nc(SC)ns1 | -1.75%
CCOC(=O)c1ccc(NC2Nc3cc(C)nn3S2)cc1 (stereo not drawn) | -10.5%
O=C(NCc1cccs1)c1ccc(CS(=O)Cc2ccccc2Cl)o1 (stereo not drawn) | 21.5%
CCCc1nc2c(c(=O)c3ccccc3n2C)c(=O)n1-c1cc(C)cc(C)c1 | 9.11%
Oc1[nH]c2ccc(Br)cc2c1N=Nc1nn[nH]n1 | 89.8% (active)
